Experimental data reported in PubChem BioAssay (NCATS).
Values joined by “and” are separate entries in the source; they are usually repeats but may differ in a detail not shown here. Equal values may be shown once. Results filed as inconclusive are left out. Active and inactive are the calls of the source. Unless noted, the rule behind the calls is not given here.

Experiments:
[1] = qHTS assay for cell viability of HEK293 cells (AID 743288; active = well fitted cell-killing curve with a large enough effect; note: % is set by controls: 0 for no effect and ±100 for the full control effect; nearly all actives have a fitted effect of over 50% in size); details: ATP luminescence (CellTiter-Glo), 18 h, stronger effect = lower value
Summary of the method: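 HEK293 parental, 2,000 cells/well; ≥5 h pre-incubation 37 C; pintool compound addition; 18 h, 37 C; CellTiter-Glo 30 min RT; luminescence read.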

[2] = qHTS assay for cell viability of the p53RE-bla HCT-116 cell line (AID 743292; active = well fitted cell-killing curve with a large enough effect; note: % is set by controls: 0 for no effect and ±100 for the full control effect; nearly all actives have a fitted effect of over 55% in size); details: p53RE-bla HCT-116 viability, ATP luminescence, 16 h; series mostly up to 95 µM
Summary of the method: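 CellSensor p53RE-bla HCT-116 cells (4,000/well) pre-incubated 5 h at 37 C, then exposed to compounds in DMSO for 16 h at 37 C. Viability read as ATP content by CellTiter-Glo luminescence after 30 min at room temperature.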

[3] = biological target: Nuclear receptor subfamily 1 group I member 2 (Rattus norvegicus) (UniProt Q9R1A7); assay: qHTS assay for small molecule activators of the rat pregnane X receptor (rPXR) signaling pathway (AID 651751); details: rPXR reporter cells, luciferase (One-Glo), 24 h; note: 0% is about no effect
Sequence of Nuclear receptor subfamily 1 group I member 2 (Rattus norvegicus) (Q9R1A7 whole entry, looked up): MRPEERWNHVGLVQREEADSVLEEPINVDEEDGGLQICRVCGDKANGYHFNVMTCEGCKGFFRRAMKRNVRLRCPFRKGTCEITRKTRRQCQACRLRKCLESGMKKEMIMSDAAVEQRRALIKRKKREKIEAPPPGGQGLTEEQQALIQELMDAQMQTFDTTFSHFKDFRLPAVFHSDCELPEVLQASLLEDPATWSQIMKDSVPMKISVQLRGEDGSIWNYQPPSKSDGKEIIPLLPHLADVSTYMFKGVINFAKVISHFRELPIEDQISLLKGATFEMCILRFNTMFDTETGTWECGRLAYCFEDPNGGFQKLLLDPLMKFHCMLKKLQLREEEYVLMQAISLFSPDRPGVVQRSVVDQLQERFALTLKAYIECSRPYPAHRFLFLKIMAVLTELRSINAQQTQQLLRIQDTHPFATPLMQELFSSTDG

[4] = qHTS assay for small molecule activators of the human pregnane X receptor (PXR) signaling pathway (AID 720659); details: DPX-2 HepG2 CYP3A4-luciferase, 24 h; series mostly up to 92.3 µM; note: 0% is about no effect

COC(=O)c1ccccc1
inactive: max response [1] 2.22% | Potency [2] | max response [3] 0.652% | outcome [4]

CCOc1ccc(NC(C)=O)cc1N
inactive: max response [1] -2.43% | Potency [2] | max response [3] 9.33% | outcome [4]

O=C(Cl)c1cccc([N+](=O)[O-])c1
inactive: max response [1] -15.1% | Potency [2] | max response [3] -6.23% | outcome [4]

BrC(Br)C(Br)Br
inactive: max response [1] 6.64% | Potency [2] | max response [3] 0.617% | outcome [4]

O=Cc1cccc(Br)c1
inactive: max response [1] 1.54% | Potency [2] | max response [3] 5.18% | outcome [4]

CCOC(=O)C(C)C(C)=O (configuration not stated)
inactive: max response [1] 2.57% | Potency [2] | max response [3] 4.21% | outcome [4]

C/C=C1\CC2C=CC1C2 (configuration not stated)
inactive: max response [1] 9.62% | Potency [2] | max response [3] 0.0305% | outcome [4]

CC(C)N=C=NC(C)C
inactive: max response [1] 3.11% | Potency [2] | max response [3] 1.41% | outcome [4]

CC(=O)C1(C)CC2=C(CCCC2(C)C)CC1C (configuration not stated)
inactive: max response [1] -9.23% | Potency [2] | max response [3] 2.11% | outcome [4]

C1CCC2OC2C1 (configuration not stated)
inactive: max response [1] -1.95% | Potency [2] | max response [3] -4.14% | outcome [4]

Nc1cccc(N)c1
inactive: max response [1] 5.39% | Potency [2] | max response [3] 11.3% | outcome [4]

NC=O
inactive: max response [1] -0.0358% | Potency [2] | max response [3] -1.14% | outcome [4]

NC(=O)c1ccccc1[N+](=O)[O-]
inactive: max response [1] 7.1% | Potency [2] | max response [3] -1.43% | outcome [4]

O=C1OC(=O)c2c(Cl)c(Cl)c(Cl)c(Cl)c21
inactive: max response [1] 5.35% and -3.52% | Potency [2] | max response [3] 0.139% and -2.42% | outcome [4]

CC(C)(C)OC=O
inactive: max response [1] 5.3% | Potency [2] | max response [3] 3.48% | outcome [4]

CC(C)=CCl
inactive: max response [1] -6.69% | Potency [2] | max response [3] 3.22% | outcome [4]

CCCCCCCN
inactive: max response [1] 9.44% | Potency [2] | max response [3] -0.183% | outcome [4]

CC(=O)CC(C)C
inactive: max response [1] -6.25% | Potency [2] | max response [3] -2.17% | outcome [4]

NC(=O)NC(N)=O
inactive: max response [1] -4.97% | Potency [2] | max response [3] -0.329% | outcome [4]

Cc1ccc([N+](=O)[O-])c(N)c1
inactive: max response [1] -6.54% | Potency [2] | max response [3] -3.2% | outcome [4]

C(=C/c1ccccc1)/c1ccccc1
inactive: max response [1] -10.3% | Potency [2] | max response [3] 0.267% | outcome [4]

O=C1CCC(=O)O1
inactive: max response [1] -3.25% | Potency [2] | max response [3] -4.75% | outcome [4]

O=Cc1ccc(Cl)cc1
inactive: max response [1] -6.94% | Potency [2] | max response [3] -2.77% | outcome [4]

C=CCCCCCC
inactive: max response [1] 3.39% | Potency [2] | max response [3] 3.09% | outcome [4]

CCOCC(=O)O
inactive: max response [1] -0.256% | Potency [2] | max response [3] 1.81% | outcome [4]

Cc1ccc(C#N)cc1
inactive: max response [1] -2.64% | Potency [2] | max response [3] 3.52% | outcome [4]

CC(C)CCOC(=O)/C=C/c1ccccc1
inactive: max response [1] -10.1% | Potency [2] | max response [3] 0.15% | outcome [4]

O=C(O)c1ccc(Cl)c(Cl)c1
inactive: max response [1] 1.65% | Potency [2] | max response [3] -0.362% | outcome [4]

CN(C)CCCCl
inactive: max response [1] 7.77% | Potency [2] | max response [3] 3.08% | outcome [4]

Nc1ccccc1[N+](=O)[O-]
inactive: max response [1] -7.67% | Potency [2] | max response [3] -0.731% | outcome [4]

O=[N+]([O-])c1ccc2nc[nH]c2c1
inactive: max response [1] 3.84% | Potency [2] | max response [3] -0.905% | outcome [4]

CCCCN(CCO)CCCC
inactive: max response [1] -7.26% | Potency [2] | max response [3] 1.69% | outcome [4]

NC(N)=S
inactive: max response [1] -3.49% | Potency [2] | max response [3] -3.24% | outcome [4]

CC(O)COC(C)(C)C (configuration not stated)
inactive: max response [1] -14.3% | Potency [2] | max response [3] 2.3% | outcome [4]

CCCCCCCCCCCCC1CO1 (configuration not stated)
inactive: max response [1] -4.83% | Potency [2] | max response [3] 4.9% | outcome [4]

Cc1c(N)cccc1[N+](=O)[O-]
inactive: max response [1] 11.6% | Potency [2] | max response [3] -0.458% | outcome [4]

C1CCOC1
inactive: max response [1] -1.37% | Potency [2] | max response [3] 2.84% | outcome [4]

CC(C)Cc1nccs1
inactive: max response [1] -11.2% | Potency [2] | max response [3] 7.57% | outcome [4]
